According to PubChem BioAssay:

Biological target: E3 ubiquitin-protein ligase XIAP (Homo sapiens) (UniProt P98170)
Experiment: small molecules binding XIAP protein – biophysical, small-molecule microarray, fluorescence 635 nm, primary screen (AID 1181);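 note: score merges 667 nm emission and signal to noise over triplicate slides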
Conditions: higher = more signal

Sequence of E3 ubiquitin-protein ligase XIAP (Homo sapiens) (P98170 whole entry, looked up): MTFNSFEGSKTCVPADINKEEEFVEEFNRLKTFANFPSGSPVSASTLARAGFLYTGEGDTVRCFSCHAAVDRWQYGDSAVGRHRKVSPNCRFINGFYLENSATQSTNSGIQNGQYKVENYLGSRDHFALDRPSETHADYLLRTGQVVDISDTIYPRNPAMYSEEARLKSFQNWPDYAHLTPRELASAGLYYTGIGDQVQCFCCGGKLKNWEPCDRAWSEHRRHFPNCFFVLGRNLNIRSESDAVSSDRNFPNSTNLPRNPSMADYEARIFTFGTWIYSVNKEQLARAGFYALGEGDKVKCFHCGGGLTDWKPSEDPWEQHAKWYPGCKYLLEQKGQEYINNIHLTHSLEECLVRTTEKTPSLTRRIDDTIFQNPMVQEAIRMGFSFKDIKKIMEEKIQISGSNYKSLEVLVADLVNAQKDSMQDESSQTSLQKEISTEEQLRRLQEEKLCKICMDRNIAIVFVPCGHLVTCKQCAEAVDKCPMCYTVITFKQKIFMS

In order of rising composite z-score:
1. CCOC(=O)C[C@H]1[C@H](OC(=O)Cc2ccc3c(c2)OCO3)[C@@H](NC(=O)Cc2ccc(OC)cc2)c2cc(OCCCO)ccc2N1C(=O)c1ccccc1  -0.406
2. NCCCCCNC(=O)[C@@H]1C[C@@H]2C(=O)N[C@@H](CCCCN)C(=O)N2[C@@H]1c1cccc(OCCO)c1  -0.399
3. CC1CC/C=C\[C@H]2OC34C=CCN(C(C)C)C(=O)[C@H]3N(CCCCCO)C(=O)[C@@H]4C2C(=O)O1 (some centres undefined)  -0.304
4. CC(C)CN1C(=O)[C@@]2(c3ccc([N+](=O)[O-])cc3)CC(=O)N(CC34CC5CC(CC(C5)C3)C4)[C@@H]2c2ccc(CO)cc21  -0.289
5. COC(=O)[C@@]1(Cc2ccc(F)cc2)[C@H]2c3cc(C(=O)N4CCCC4)n(CCF)c3C[C@H]2CN1C(=O)c1ccccc1  -0.233
6. CCOC(=O)C1=CC[C@@H](c2ccc([N+](=O)[O-])cc2)N(S(=O)(=O)c2ccc(C)cc2)[C@H]1c1ccccc1  -0.124
7. CC=CC(O)C1C=CC2C(=O)N(C)C(=O)C2N1N1CCCCC1 (centres undefined)  -0.114
8. COc1ccc(NC(=O)O[C@H]2[C@H](OC(=O)Nc3ccc4c(c3)OCO4)[C@@H](OC(=O)Nc3ccc4c(c3)OCO4)[C@@H](OC)O[C@@H]2CO)cc1  -0.102
9. COC1(C)CN(Cc2ccccc2Br)[C@H](/C=C/c2ccccc2)[C@H](Cc2ccccc2)O1 (some centres undefined)  -0.102
10. COCCOC(=O)N1C(=O)[C@@]2(c3cc(C#Cc4ccc(OC)cc4)ccc31)[C@H](C(=O)N1CCN(c3ncccn3)CC1)[C@H]1C(=O)O[C@H](c3ccccc3)[C@H](c3ccccc3)N1[C@@H]2c1ccccc1OCCO  -0.0928
11. CC(=O)NCCCC[C@@H]1NC(=O)[C@@H]2C[C@H](C(=O)O)[C@H](c3ccc(O)cc3)N2C1=O  -0.0796
12. CCCCN1CC=CC23O[C@@H]4C=CCOC(=O)[C@@H]4[C@H]2C(=O)N(C(C)CO)[C@@H]3C1=O (some centres undefined)  -0.0525
13. COC(=O)[C@H](Cc1ccccc1)N1CC(/C=C/C2CC2)=C[C@@H]1[C@@H](O)Cc1ccccc1  -0.0414
14. NC(=O)NCC#Cc1ccc2c(c1)[C@]1(C(=O)N2)[C@H](C(=O)Nc2nc3ccccc3s2)[C@H]2C(=O)O[C@H](c3ccccc3)[C@H](c3ccccc3)N2[C@@H]1c1ccc(O)cc1  -0.0337
15. COCC(=C=CC[C@H](O)c1ccc(OCCO)cc1)C[C@H](O)COCc1ccccc1  -0.0238
16. CC(C)c1ccc(NN2C(C(O)c3ccco3)C=CC3C(=O)N(c4ccccc4)C(=O)C32)cc1 (centres undefined)  -0.0026
17. C[C@]1(C(=O)O)c2ccccc2C(=O)N(Cc2ccccc2)[C@H]1c1ccc(CO)cc1  0.013
18. O=C1NCC(=O)N2[C@@H]1C[C@@H](C(=O)O)[C@H]2c1ccc(O)cc1  0.0374
19. [N-]=[N+]=Nc1ccccc1C[C@]1(C(=O)NCc2ccccc2)N=C(c2ccc(OCCCO)cc2)O[C@H]1c1ccccc1  0.0378
20. CCOC(=O)C[C@H]1[C@H](OC(=O)c2ccc(-c3ccccc3)cc2)[C@@H](NC(=O)C2CCCCC2)c2cc(OCCCO)ccc2N1C(=O)c1ccccc1  0.0623
21. COc1ccc(NN2C(C(O)c3ccco3)C=CC3C(=O)N(C4CCCCC4)C(=O)C32)cc1 (centres undefined)  0.065
22. COc1cc(CO)cc(I)c1O[C@H]1C=C(C(=O)NCCO)C[C@@H](NCc2ccccc2F)[C@@H]1O  0.0669
23. O=C1O[C@@H](c2ccccc2)[C@@H](c2ccccc2)N2[C@@H](c3ccc(O)cc3)[C@]3(C(=O)Nc4ccc(C#CC5=CCCCC5)cc43)[C@@H](C(=O)N3CCN(c4ncccn4)CC3)[C@H]12  0.118
24. C=CCN1C(=O)[C@]2(CC=C)N=C(c3ccc(OCCCO)cc3)O[C@@H]2c2ccccc21  0.197
25. O=C1NC(=O)C2C1C=CC(C(O)c1cc(C(F)(F)F)cc(C(F)(F)F)c1)N2Nc1ccc(Cl)cc1Cl (centres undefined)  0.214
26. COC(=O)[C@@]1(Cc2ccccc2)[C@H]2c3cc(C(=O)N4CCCC4)n(Cc4ccsc4Br)c3C[C@H]2CN1C(=O)c1ccccc1  0.218
27. C=CC1c2cc(O)c(OC)cc2CCN1Cc1sc2ccccc2c1Cl (centres undefined)  0.265
28. COC(=O)Cn1c(C(=O)N2CCCC2)cc2c1C[C@H]1CN(C(=O)c3ccccc3)[C@@](Cc3ccc(F)cc3)(C(=O)OC)[C@@H]21  0.303
29. O=C1O[C@@H](c2ccccc2)[C@@H](c2ccccc2)N2[C@@H](c3ccccc3OCCO)[C@]3(C(=O)Nc4ccccc43)[C@@H](C(=O)NC[C@H](O)c3ccccc3)[C@H]12  0.311
